71 compounds from ChEMBL document CHEMBL4513146, “CO-ADD screening of Karazin Kharkiv National University (Ukraine) compounds” can be followed below.

The test system of assay [1] is Staphylococcus aureus. The conditions noted are these: Concentration 32 ug.mL-1;; ASSAY_TEST Inhibition of Bacterial Growth; detection method Absorption (OD600); MEDIA CAMHB; plate type 384well; NBS; CORNING #3640; time 18 hr.
Assay [2] concerns Escherichia coli. The conditions noted are these: Concentration 32 ug.mL-1;; ASSAY_TEST Inhibition of Bacterial Growth; detection method Absorption (OD600); MEDIA CAMHB; plate type 384well; NBS; CORNING #3640; time 18 hr.

Structures are written as SMILES. Potency and affinity values are given separately.

As to `COc1ccc(-c2cc3c4nnc(SCC(=O)NCc5ccc(Cl)cc5)n4ccn3n2)cc1`, the Inhibition in assay [1] is listed as -1.89%; in assay [2], -4.94%.
With `CCOc1ccc(-n2ccn3c(SCc4cccc(C(F)(F)F)c4)nnc3c2=O)cc1`, the Inhibition in assay [1] worked out at 18.58%; in assay [2], 1.02%.
The corresponding values for `COc1cccc(Oc2nccn3c(=O)n(CC(=O)NCc4ccc(SC)cc4)nc23)c1` are 10.98% and 2.64%.
Regarding `COc1ccc(-c2cc3c4nn(CC(=O)Nc5cc(OC)ccc5OC)c(=O)n4ccn3n2)cc1`, the results for the Inhibition in assay [1] and in assay [2] were 5.8% and 4.02%, respectively.
Consider `COc1ccc(-c2cc3c4nn(CC(=O)NCc5ccccc5Cl)c(=O)n4ccn3n2)cc1`, for which the Inhibition came to 8.73% in assay [1] and 0.93% in assay [2].
The like results for `COc1ccc(NC(=O)c2ccc3nn(CC(=O)Nc4ccc5c(c4)OCCO5)c(=O)n3c2)cc1` were, in that order, 0.27% and -8.29%.
The like results for `COc1cc(NC(=O)Cn2nc3c4c5c(sc4ncn3c2=O)CCCC5)cc(OC)c1` were, in that order, -0.84% and -8.54%.
For the compound `COc1ccc(NC(=O)Cn2nc3c(Sc4ccccc4)nc4ccccc4n3c2=O)cc1Cl`, the Inhibition in assay [1] is reported as -0.59%; in assay [2] it was -7.36%.
With `CC(C)c1nnc2c(SCC(=O)N3CCN(c4ccc(F)cc4)CC3)nc3ccccc3n12`, the Inhibition in assay [1] was 10.21%; in assay [2] it was -1.94%.
The like results for `O=C(Cn1nc2ccc(-c3ccc(Cl)cc3)nn2c1=O)Nc1ccccc1` were, in that order, -4.65% and -11.42%.
On to `COc1cccc(-n2ccn3c(SCc4cccc(Cl)c4)nnc3c2=O)c1`, for which the Inhibition in assay [1] was 12.15%; in assay [2] it was -0.34%.
The like results for `Cc1ccc(NC(=O)CSc2nnc3c4cc(-c5ccccc5)nn4ccn23)c(C)c1` were, in that order, -9.27% and -11.37%.
The like results for `Cc1ccc(-c2ccc3nn(CC(=O)Nc4ccc(Br)cc4)c(=O)n3n2)cc1C` were, in that order, 15.41% and -2.09%.
The like results for `Cc1cc(C)cc(N(Cc2cccc(Cl)c2)S(=O)(=O)c2cccn3cnnc23)c1` were, in that order, 7.13% and -3.73%.
`COc1cccc(CN(c2cc(F)cc(F)c2)S(=O)(=O)c2ccc3nnc(C)n3c2)c1`: the Inhibition in assay [1] is 7.94%; in assay [2], -9.84%.
The like results for `COC(=O)c1ccc(NC(=O)Cn2nc3c(Oc4ccccc4)nccn3c2=O)cc1` were, in that order, 1.06% and -10.41%.
The corresponding values for `COc1cccc(-c2noc(Cn3nc4ccc(-c5ccc(C)c(C)c5)nn4c3=O)n2)c1OC` are 6.16% and -3.11%.
The like results for `O=c1c2nnc(SCc3ccc(Cl)cc3)n2ccn1-c1ccc(F)c(F)c1` were, in that order, 4.12% and 3.28%.
As to `CCC(C)NC(=O)CCn1c(=O)c2ccccc2n2c(=O)n(CC(=O)NCc3cccs3)nc12` (configuration not stated), the results for the Inhibition in assay [1] and in assay [2] were 6.1% and -2.09%, respectively.
The like results for `CCCCOc1ccc(-c2cc3c4nnc(SCC(=O)N(CC)c5ccccc5)n4ccn3n2)cc1` were, in that order, 7.98% and -2.57%.
The corresponding values for `COc1cc(NC(=O)Cn2nc3n(CCc4ccccc4)c(=O)c4ccccc4n3c2=O)cc(OC)c1` are 8.09% and -2.27%.
The like results for `CC(C)CCn1c(=O)c2sccc2n2c(=O)n(CCOc3ccccc3)nc12` were, in that order, 0.45% and -7.84%.
Turning to `COc1cccc(-n2ccn3c(SCc4cccc(C(F)(F)F)c4)nnc3c2=O)c1`, the Inhibition is 7.34% in assay [1] and -9.08% in assay [2].
Consider `O=C(Cn1nc2c(N3CCOCC3)nccn2c1=O)NCc1ccc(F)cc1`, for which the Inhibition in assay [1] is 19.72%; in assay [2], 0.87%.
Take `N#Cc1ccc(NC(=O)CSc2nnc3c4cc(-c5ccc(F)cc5)nn4ccn23)cc1`: the Inhibition is listed as 5.96% in assay [1] and -4.2% in assay [2].
`CCOC(=O)c1ccc(NC(=O)Cn2nc3ccc(Sc4cccc(F)c4)nn3c2=O)cc1`: the Inhibition in assay [1] is 9.91%; in assay [2], -1.47%.
For `COc1cccc(-n2ccn3c(SCc4ccc(F)cc4)nnc3c2=O)c1`, the Inhibition is recorded as 5.89% in assay [1] and -10.24% in assay [2].
The like results for `Cc1cc(C)cc(Nc2nc(C)cc3nn(CC(=O)N(C)c4cccc(C)c4)c(=O)n23)c1` were, in that order, 5.67% and -3.82%.
The corresponding values for `Cc1nnc2c(S(=O)(=O)N(Cc3cccc(F)c3)c3ccc(C(C)C)cc3)cccn12` are 15.47% and -0.86%.
The corresponding values for `CC(C)NC(=O)Cn1nc2n(Cc3ccco3)c(=O)c3sccc3n2c1=O` are 9.36% and 3.27%.
Take `Cc1ccc(Oc2nccn3c(=O)n(CC(=O)Nc4ccc5c(c4)OCO5)nc23)cc1`: the Inhibition in assay [1] is reported as 6.26%; in assay [2] it was -6.61%.
As to `Cc1nnc2c(=O)n(CC(=O)Nc3ccc(Cl)cc3F)c3ccccc3n12`, the values for the Inhibition in assay [1] and in assay [2] were 7.03% and -1.92%, respectively.
Turning to `Cc1ccc(-c2ccc3nn(Cc4cccc(F)c4)c(=O)n3n2)cc1C`, the Inhibition is recorded as 7.67% in assay [1] and 1.83% in assay [2].
The corresponding values for `COc1ccc(-c2cc3c4nn(CC(=O)Nc5cccc(OC)c5)c(=O)n4ccn3n2)cc1` are -3.02% and -0.95%.
The like results for `O=c1c2nnc(SCc3ccc(Cl)cc3)n2ccn1-c1ccc(F)cc1` were, in that order, 4.01% and 2.84%.
The like results for `CCc1ccc(N(Cc2ccc(C)cc2)S(=O)(=O)c2cccn3cnnc23)cc1` were, in that order, 18.47% and 2.14%.
`O=C(CSc1nnc2c3cc(-c4ccccc4)nn3ccn12)NCc1ccccc1Cl`: the Inhibition was -4.46% in assay [1] and -7.31% in assay [2].
As to `Cc1ccc(NC(=O)Cn2nc3c4cc(-c5ccc(C)c(C)c5)nn4ccn3c2=O)cc1`, the Inhibition in assay [1] is listed as 7.11%; in assay [2] it was -1.34%.
The corresponding values for `O=c1c2nn(Cc3c(F)cccc3Cl)c(=O)n2ccn1-c1ccccc1` are -4.83% and 2.37%.
On to `Cc1ccc(S(=O)(=O)Nc2ccc3nnc(-c4ccccc4)n3n2)cc1C`, for which the Inhibition in assay [1] was 8.79%; in assay [2], -2.69%.
For the compound `Cc1ccc(NC(=O)Cn2nc3c4cc(-c5ccc(C)c(C)c5)nn4ccn3c2=O)c(C)c1`, the Inhibition in assay [1] is -8.87%; in assay [2] it was -22.36%.
`Cc1ccc(-c2ccc3nn(CC(=O)NC4CCCCC4)c(=O)n3n2)cc1C`: the Inhibition in assay [1] amounted to 8.8%; in assay [2], 0.07%.
The corresponding values for `CCOC(=O)c1ccc(NC(=O)Cn2nc3ccc(S(=O)(=O)C(C)(C)C)nn3c2=O)cc1` are 5.05% and -4.95%.
For `COc1ccc(NC(=O)Cn2nc3c4cc(-c5ccc(C)cc5)nn4ccn3c2=O)c(OC)c1`, the Inhibition is recorded as 1.08% in assay [1] and -1.29% in assay [2].
The like results for `Cc1cccc(Oc2nccn3c(=O)n(CC(=O)N4CCN(c5ccccc5F)CC4)nc23)c1C` were, in that order, -3.04% and -9.87%.
Take `CCC(C)NC(=O)Cn1c(=O)c2nnc(C)n2c2ccccc21` (configuration not stated): the Inhibition was 9.8% in assay [1] and -2.5% in assay [2].
The like results for `CCc1ccccc1Sc1nccn2c(=O)n(CC(=O)Nc3cc(C)ccc3C)nc12` were, in that order, 15.04% and 0.5%.
The corresponding values for `CC(C)CCNC(=O)CSc1nnc2c(=O)n(-c3ccc(F)cc3)ccn12` are 8.18% and -2.32%.
The like results for `O=C(CSc1nnc2c(=O)n(-c3ccc(Br)cc3)ccn12)Nc1cc(F)ccc1F` were, in that order, 11.71% and -2.54%.
Consider `O=C(Cn1nc2nc(Nc3ccc(F)cc3)ccn2c1=O)NCC1CCCO1` (configuration not stated), for which the figures for the Inhibition in assay [1] and in assay [2] were 2.52% and -9.11%, respectively.
`COc1ccc(-c2cc3c4nn(CC(=O)Nc5ccc(OC)c(OC)c5)c(=O)n4ccn3n2)cc1`: the results for the Inhibition in assay [1] and in assay [2] were 2.65% and 2.66%, respectively.
Take `O=C(Cn1nc2c(Oc3ccccc3)nccn2c1=O)Nc1cc(F)ccc1F`: the Inhibition in assay [1] is recorded as -5.96%; in assay [2] it was -11.57%.
As for `CCOc1ccc(-n2ccn3c(=O)n(CC(=O)Nc4ccc(Br)cc4)nc3c2=O)cc1`, the values for the Inhibition in assay [1] and in assay [2] were -12.91% and -1.87%, respectively.
The corresponding values for `Cc1cccc(C)c1NC(=O)Cn1nc2c(N3CCSCC3)nc3ccccc3n2c1=O` are -9.27% and -7.41%.
Regarding `COc1ccccc1-n1ccn2c(SCc3ccc(Cl)cc3)nnc2c1=O`, the Inhibition in assay [1] is 7.4%; in assay [2], -9%.
For the compound `Cc1ccc(-c2ccc3nn(CC(=O)N4CCN(c5ccc(F)cc5)CC4)c(=O)n3n2)cc1C`, the figures for the Inhibition in assay [1] and in assay [2] were -6.93% and -8.27%, respectively.
The corresponding values for `Cc1cc(F)ccc1NC(=O)Cn1nc2c(SCc3ccc(Cl)cc3)nccn2c1=O` are 7.28% and -4.86%.
The like results for `O=C(Cn1nc2c(Sc3cccc(F)c3)nccn2c1=O)Nc1ccc(F)c(Cl)c1` were, in that order, -0.79% and -15.42%.
The like results for `COc1ccccc1Cn1c(=O)c2sccc2n2c(=O)n(Cc3cccc(C)c3)nc12` were, in that order, 10.55% and 0.66%.
For `O=C(CSc1nnc2c(=O)n(-c3ccc(F)cc3)ccn12)c1ccccc1Cl`, the Inhibition is on record as 19.94% in assay [1] and -2.26% in assay [2].
The corresponding values for `CC(C)c1nnc2c(=O)n(CC(=O)Nc3ccc(Br)cc3F)c3ccccc3n12` are 7.11% and 1.53%.
The like results for `Cc1cccc(C)c1NC(=O)Cn1nc2c(Sc3cccc(F)c3)nccn2c1=O` were, in that order, 9.75% and -2.6%.
The like results for `CC(C)c1ccc(Oc2nc3ccccc3n3c(=O)n(CC(=O)Nc4ccc5c(c4)OCO5)nc23)cc1` were, in that order, 7.37% and 4.92%.
With `O=C(Cn1nc2c3cc(-c4ccc(Cl)cc4)nn3ccn2c1=O)NCc1ccccc1`, the Inhibition in assay [1] is reported as 12.1%; in assay [2], 4.95%.
For the compound `COc1ccc(CNC(=O)Cn2nc3c(N4CC(C)CC(C)C4)nccn3c2=O)cc1` (configuration not stated), the Inhibition in assay [1] is listed as 7.67%; in assay [2], -5.82%.
The corresponding values for `NC(=O)C1CCN(C(=O)CCc2nnc3c(N4CCCCC4)nc4ccccc4n23)CC1` are 14.39% and 0.84%.
In the case of `COc1ccccc1-n1ccn2c(=O)n(Cc3ccc(F)cc3Cl)nc2c1=O`, the results for the Inhibition in assay [1] and in assay [2] were 9.6% and -2.36%, respectively.
The corresponding values for `Cc1ccc(-n2ccn3c(=O)n(Cc4ccc(F)cc4)nc3c2=O)cc1C` are 10.94% and -2.15%.
The like results for `COc1ccc(CCn2c(=O)c3sccc3n3c(=O)n(Cc4ccc(F)cc4)nc23)cc1OC` were, in that order, 2.92% and -0.5%.
As for `O=C(Cn1nc2c3cc(-c4ccc(F)cc4)nn3ccn2c1=O)Nc1ccc(Br)cc1`, the Inhibition in assay [1] is reported as -9.12%; in assay [2], -9.31%.
`Cc1nnc2c(=O)n(CC(=O)Nc3cccc(F)c3)c3ccccc3n12`: the Inhibition in assay [1] is on record as 14.13%; in assay [2] it was 2.22%.
